Results taken from PubChem BioAssay (NCATS).
Records with an inconclusive call do not appear. Activity calls are given as the source filed them. Calls follow the shape of the dose curve; as a rule, active = well fitted inhibition curve with a large enough effect; inconclusive = small, poorly fitted or top-dose-only effect; inactive = flat fitted curve, though single readings scatter.

Columns and labels:
Experiment in all cases: qHTS profiling for inhibitors of Plasmodium falciparum proliferation (AID 504749); also: nearly all actives have a fitted effect of over 60% in size
Details in all cases: P. falciparum in erythrocytes, SYBR Green DNA, 72 h; series mostly up to 28.7 µM
CP335 = system: CP335
Summary of the method: (§1)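 SYBR Green fluorescence of parasite DNA, read after lysis and overnight dark incubation, measured growth over 72 h in erythrocyte culture at 0.3% parasitemia and 2.5% hematocrit. Data normalised to DMSO and 0.29 uM artemisinin, with plate-drift correction.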

DFO2036 = system: DFO2036
Summary of the method: as §1

DIV14 = system: DIV14
Summary of the method: as §1

DIV30 = system: DIV30
Summary of the method: as §1

Dd2 = system: Dd2
Summary of the method: as §1

ECU = system: ECU
Summary of the method: as §1

FAB9 = system: FAB9
Summary of the method: as §1

GB4 = system: GB4
Summary of the method: as §1

HB3 = system: HB3
Summary of the method: as §1

ICS = system: ICS
Summary of the method: as §1

JCK = system: JCK
Summary of the method: as §1

N140 = system: N140
Summary of the method: as §1

P93_24 = system: P93_24
Summary of the method: as §1

P94_40 = system: P94_40
Summary of the method: as §1

PAD = system: PAD
Summary of the method: as §1

PC15 = system: PC15
Summary of the method: as §1

PC26 = system: PC26
Summary of the method: as §1

PC49 = system: PC49
Summary of the method: as §1

SC27B = system: SC27B
Summary of the method: as §1

DIV17 = system: DIV17
Summary of the method: as §1

Measured: Potency

O=C1c2ccccc2S(=O)(=O)N1CCCCN1CCN(c2ncccn2)CC1
not listed: DIV17
inactive: all other assays above

COc1cc(C(=O)NCCCCCC(=O)O)cc(OC)c1OC
not listed: JCK
inactive: all other assays above

Nc1ncnc2c1ncn2[C@@H]1O[C@H](COP(=O)(O)O)[C@@H](O)[C@H]1O
not listed: ICS | PC49
inactive: all other assays above

CC(=O)Nc1ccc(OCCOCCOc2ccc(NC(C)=O)cc2)cc1
not listed: DIV17
inactive: all other assays above

Cc1c(NC(C)C)c(=O)n(-c2ccccc2)n1C
not listed: ECU | ICS
inactive: all other assays above
